Unmarked numbers belong to inactive results. Activity calls are given as the source filed them. Calls follow the shape of the dose curve; as a rule, active = well fitted curve in the direction sought with a large enough effect in the repeat runs; inconclusive = weak or mixed curves; inactive = flat fitted curve, though single readings scatter.
assay: qHTS assay to test for compound auto fluorescence at 535 nm (green) in HepG2 cells (AID 720675); settings: green autofluorescence 485/535 nm, 1 h; series mostly up to 91.3 µM; fluorescence, % of fluorescein control: at the top concentration
Description: National Center for Advancing Translational Sciences [NCATS]
NIH Chemical Genomics Center [NCGC]
U.S. Environmental Protection Agency [EPA]
National Institutes of Environmental Health Sciences [NIEHS]
National Toxicology Program [NTP]
U.S. Food and Drug Administration [FDA]
Compound auto fluorescence often interferes with screening of the compound library against various biological targets and signaling pathways. Some of these compounds may have fluorophoric properties. Such properties may interfere with the assay outputs resulting in false positives and/or negatives. To decrease such complications and ensure the compound activities are relevant in terms of biological response, the Tox21 10K compound library was screened for auto fluorescence.
From the fluorophores used as reporter signals in our screening assays, the auto fluorescence equivalencies of compounds against three fluorophores have been evaluated: Triamterene, Fluorescein and Rose Bengal sodium for blue, green and red fluorescence, respectively. The fluorescence intensities were measured using Excitation/Emission wavelengths at 405/460nm, 485/535nm and 540/590nm for blue, green and red labels, respectively. This assay includes the green fluorescence data.
Tox21 Assay Protocol Summary:
2,000 HepG2 cells in 5 uL of culture medium (MEM containing 10% FBS) per well were dispensed into black wall/clear bottom 1536-well plates using a Multidrop Combi Dispenser (ThermoFisher Scientific, Waltham, MA). The assay plates were incubated overnight at 37 C to allow cell attachment to the well bottom, followed by the transfer of 23 nL compound or DMSO vehicle by a pintool work station (Kalypsys , San Diego, CA). After the assay plates were incubated for 1 hr at 37 C and 5% CO2, fluorescence intensities in the assay plates were measured by an Envision (PerkinElmer, Shelton, CT) plate reader using three labels for measuring blue, green and red fluorescence at […] 460, 535 and 590 nm respectively.
% is scaled to controls: 0 for no effect and ±100 for the full control effect.

First: CCCCCCOC(=O)c1ccccc1
Second: CCCC(=O)OCc1ccccc1
The “fluorescence, % of fluorescein control” value of the first is lower: -0.124% for the first, -0.021% for the second.

Compared with CCC(CC)C(=O)O, CCCC(=O)OCCC(C)C is lower in “fluorescence, % of fluorescein control” value: -0.032% for the first, -0.0932% for the second.

Going from Cc1cc(C)n(CO)n1 to Cc1nc(C)c(C)nc1C, the “fluorescence, % of fluorescein control” value rises from -0.0056% to 0.0888%.

Going from CCOC(=O)CC(O)(CC(=O)OCC)C(=O)OCC to CCOC(OCC)OCC, the “fluorescence, % of fluorescein control” value falls from -0.0268% to -0.0448%.

First: C1CCN(CN2CCCCC2)CC1
Second: CCCC1CCOC(C)S1 (stereo not given)
The “fluorescence, % of fluorescein control” value of the first is higher: 0.0942% for the first, -0.0074% for the second.

Going from CNc1ccccc1 to c1ccc(CN(Cc2ccccc2)Cc2ccccc2)cc1, the “fluorescence, % of fluorescein control” value rises from -0.0599% to 0.0081%.

First: COc1ccc(/C=C/S(=O)(=O)NC(=O)c2ccc(C)cc2Cl)cc1
Second: O=C(c1ccc(Cl)cc1)c1ccc(Cl)cc1
The “fluorescence, % of fluorescein control” value of the first is lower: -0.106% for the first, 0.017% for the second.

Compared with CCCCOC(=O)C(C)Oc1ccc(Oc2ccc(C(F)(F)F)cn2)cc1 (stereo not given), CCOc1ccc2c(c1)C(C)CC(C)(C)N2 (stereo not given) is higher in “fluorescence, % of fluorescein control” value: 0.004% for the first, 0.0621% for the second.

First: CC(C)=CCC/C(C)=C/C=N/O
Second: CCCCCCC/C=C/C=O
The “fluorescence, % of fluorescein control” value of the first is higher: 0.0929% for the first, 0.0432% for the second.

First: O=Cc1ccc(Cl)c([N+](=O)[O-])c1
Second: O=C1OC(=O)C2CC=CCC12 (stereo not given)
The “fluorescence, % of fluorescein control” value of the first is lower: -0.0225% for the first, 0.0157% for the second.

Going from CCOCCn1c(N2CCCN(C)CC2)nc2ccccc21 to Cc1cccc(C)c1NC(=O)CN1CCCC1, the “fluorescence, % of fluorescein control” value falls from 0.0027% [at 46 µM] to -0.0795% [at 46 µM].

Going from O=C1c2ccccc2C(=O)c2c1ccc(O)c2O to Oc1ccc(CCNCCCCCCNCCc2ccccc2)cc1O, the “fluorescence, % of fluorescein control” value rises from -0.244% [at 46 µM] to 0.0109% [at 46 µM].

First: COc1cc(C)c(Cc2cnc(N)nc2N)cc1OC
Second: COc1ccc(/C=C/c2cc(OC)cc(=O)o2)cc1
The “fluorescence, % of fluorescein control” value of the first is higher: -0.06% [at 46 µM] for the first, -0.0624% [at 46 µM] for the second.

Compared with C[C@]12CCC(=O)C=C1[C@@H]1C[C@@H]1[C@H]1[C@@H]3[C@@H]4C[C@@H]4[C@@]4(CCC(=O)O4)[C@@]3(C)CC[C@@H]12, CO[C@@H]1[C@@H](O[C@@H]2O[C@H](C)[C@@H](O[C@H]3C[C@@](C)(O)[C@@H](O)[C@H](C)O3)[C@H](N(C)C)[C@H]2O)[C@@H](CC=O)C[C@@H](C)[C@@H](O[C@@H]2CC[C@H](N(C)C)[C@@H](C)O2)/C=C/C=C/C[C@@H](C)OC(=O)C[C@H]1OC(C)=O is lower in “fluorescence, % of fluorescein control” value: 0.0213% [at 46 µM] for the first, 0.0042% [at 46 µM] for the second.

First: C[C@@H](O)[C@H]1C(=O)N2C(C(=O)O)=C(S[C@@H]3CN[C@H](CNS(N)(=O)=O)C3)[C@H](C)[C@H]12
Second: CC(C)(Cc1c[nH]c2ccccc12)NCC(O)COc1ccccc1C#N (stereo not given)
The “fluorescence, % of fluorescein control” value of the first is higher: 0.121% [at 46 µM] for the first, -0.166% [at 46 µM] for the second.

In the case of O=C(O)c1cccnc1Nc1cccc(C(F)(F)F)c1, the “fluorescence, % of fluorescein control” value is reported as 0.041% [at 46 µM].

First: CC(O)C(C)O (stereo not given)
Second: CC(C)CC(C)(C)C
The “fluorescence, % of fluorescein control” value of the first is higher: 0.0851% [at 95.7 µM] for the first, -0.0385% [at 95.7 µM] for the second.

Compared with NC(=O)c1ccccc1, CC(=O)Nc1cccc(N)c1 is lower in “fluorescence, % of fluorescein control” value: -0.0919% [at 95.7 µM] for the first, -0.264% [at 95.7 µM] for the second.

Compared with O=[N+]([O-])c1ccccc1CCO, CCCCOC(=O)CC#N is lower in “fluorescence, % of fluorescein control” value: 0.0367% [at 95.7 µM] for the first, -0.0094% [at 95.7 µM] for the second.

With CCOC(C)OCC the outcome was “inactive”.
For COc1cc(CNC(=O)CCCC/C=C/C(C)C)ccc1O, the outcome was “inactive”.

In the case of CCc1c(C)[nH]c2c1C(=O)C(CN1CCOCC1)CC2 (stereo not given), the fluorescence, % of fluorescein control is reported as 0.0551% [at 18.6 µM].
